Among the data in ChEMBL document CHEMBL4513216, “Probing the Open Global Health Chemical Diversity Library for Multistage-Active Starting Points for Next-Generation Antimalarials” (ACS Infect Dis, 2020) are INHIBITION values, retold here.

Hit rate of the full screen: of about 69,000 compounds, about 8,600 (12%) showed an effect of 50% or more. What follows is part of a selection rich in strong results, with near analogues and random picks from the rest.

This assay concerns Plasmodium berghei. Put plainly: Screen against P. berghei liver stage (PbLuc), transformed with Luciferase, at 10uM. Type of assay: functional, HepG2. Conditions: tested at 10 uM.
In the case of `CCc1nc(N2CCCC(CO)(CCOC)C2)ncc1C` (centres undefined), the INHIBITION is given as -1.83%. The same measure for `O=C(CSC1=NS(=O)(=O)c2cc(F)ccc2N1)Nc1ccc(Cl)cc1`: 3.52%; for `Cc1nc(CN2CCN(c3ccc(SC(C)C)nn3)CC2)cs1`: -4.13%; for `CCn1cc(N)c(-c2nnc3n2CCC3)n1`: 24.8%. The same measure for `CC(C)c1nnc(NC(=O)CSCc2cc(=O)n3ccccc3n2)s1`: 38.9%. For `CC(C)C(=O)NCc1cccc(N2CCCCC2=O)c1` the value was 19.4%. On to `Cc1ccccc1N1CCCN(C(=O)CCCS(N)(=O)=O)CC1`, for which the INHIBITION turned out to be 21.6%. In the case of `CCc1nc(C)sc1CNC1CCN(Cc2ccccc2)C1` (centres undefined), the INHIBITION was 51.1%.

Regarding `CCOCCC(=O)N1CCCN(c2ccccc2C)CC1`, the INHIBITION was 15.2%. With `CC(C)=CCN1C(=O)[C@@H]2CC[C@H]1CN(C(=O)CCc1n[nH]c(C)c1C)C2`, the INHIBITION came out at 43.8%. `Cc1cc(C(=O)NC2CCN(c3nnc(C)c(C)c3C#N)CC2)no1`: the INHIBITION was 3.87%. For `CCS(=O)(=O)N1C[C@H]2CC[C@](O)(c3ccc(C)cc3)[C@H]2C1` the value was -2.11%; for `O=C(c1ccc(F)cc1Cl)N1CCC(Nc2cccnn2)CC1`, 41.4%; for `Cc1cc(N2CCC(NC(C)Cc3ccsc3)CC2)nc(N)n1` (centres undefined), 64.9%. Regarding `COc1ccc(-n2ccc(C(=O)NCCN3CCCCC3)n2)cc1`, the INHIBITION is recorded as 40.2%.

For `CC(Cn1cncn1)NC(=O)NCc1csc(N(C)C)n1` (centres undefined), the INHIBITION is recorded as 23.6%. Take `Cc1cnn(C2CN(c3nc(-c4ccncc4)nc4c3CCC4)C2)c1`: the INHIBITION is on record as 44.3%. The same measure for `COc1ccc(C(C)NCc2nnc(C)s2)cc1F` (centres undefined): 39.4%; for `CC1(C)[C@@H]2CC=C(CN3CCCn4nc(C(=O)NCCO)cc4C3)[C@H]1C2`: 68.4%.

Turning to `O=C(O)c1ccnc(SCC(F)(F)F)c1`, the INHIBITION was 57%. `CCOCC1CN(Cc2ccoc2)Cc2nn(CC3CC3)cc21` (centres undefined): the INHIBITION is on record as -19.4%. For the compound `CC(C)c1nccn1C1CCCN(C(=O)c2ccc3nncn3c2)C1` (centres undefined), the INHIBITION was 36.1%. `CS(=O)(=O)CCC(=O)Nc1cnn(-c2ccccc2Cl)c1`: the INHIBITION came out at 43.7%. The same measure for `CCc1n[nH]c(C2CN(C(=O)c3cc(C4CC4)on3)CCO2)n1` (centres undefined): -3.58%; for `N#CC1(NC(=O)c2cc(Cl)ccc2OC(F)F)CCOCC1`: 45.4%; for `Cc1nnc(NCCC(=O)N(C)Cc2ccccc2)c(C#N)c1C`: -5.65%.

On to `CC(C1CCN(Cc2c(Cl)ccc(O)c2Cl)CC1)N1CCN(C)CC1` (centres undefined), for which the INHIBITION came to 21.145%. The same measure for `O=C(NCCN1CCCCC1)c1ccoc1`: 16.1%; for `CC(=O)c1cccc(OCC(=O)NS(=O)(=O)c2cccs2)c1`: 2.97%. Regarding `O=C(c1ccco1)N1CC[C@H]2[C@H]1CCN2S(=O)(=O)C1CC1`, the INHIBITION worked out at 58.7%. The same measure for `O=C(Cc1cccc(Cl)c1)N[C@@H]1CCNC[C@H]1O`: 0.547%; for `CCCn1cnnc1CN(C)C(=O)C1CCCN(C2CCN(C)CC2)C1` (centres undefined): -21.3%; for `CNC(=O)c1cc(C)ccc1NCc1cn2cc(C)ccc2n1`: 29.6%.

For `Cc1ccc(N2CC[C@H](O)[C@@H]2Cc2cnn(C)c2)nn1`, the INHIBITION is listed as -15.9%. As for `O=C(c1ccc[nH]1)N1C[C@H]2CN(Cc3cccc(F)c3)C(=O)[C@H]2C1`, the INHIBITION is recorded as 8.53%. For `O=C(c1ncn2c1CNS(=O)(=O)c1ccccc1-2)N1CCCCCC1` the value was 68.4%; for `Cc1nc(C2CN(C)CCO2)cc(N2CCC(C(N)=O)CC2)n1` (centres undefined), -20.2%. For `CCn1ccnc1CN1CCC(N(Cc2ncc(C)o2)C(C)=O)C1` (centres undefined), the INHIBITION came out at 48.2%.

Regarding `O=c1cc(N2CCNCC2)cnn1CCc1ccc(F)cc1`, the INHIBITION is 32.8%. Regarding `Cc1nnc(CN(C)Cc2ccc(C(=O)Nc3sccc3C#N)cc2)o1`, the INHIBITION is 15.9%. For `CC(C)n1cc(S(=O)(=O)N2CCCCCC2)cn1`, the INHIBITION is reported as 33.3%. On to `CCn1ncc2c1CCCC2NCc1cccc2c1OCCO2` (centres undefined), for which the INHIBITION stood at 18.6%. On to `COc1ccc(-c2cc3nn(CC(=O)NC(C)C)c(=O)n3c(C)n2)cc1`, for which the INHIBITION is listed as 53.2%. Take `CC(C)n1cc(C(=O)NCCc2cn3ccsc3n2)cn1`: the INHIBITION came out at 8.48%.

Take `Cc1nn2c(N3CCC(O)CC3)cc(-c3ccccc3)nc2c1C`: the INHIBITION was 41.8%. As to `Cc1cc(CN2CCN(CC(O)c3ccc(C)c(C)c3)CC2)no1` (centres undefined), the INHIBITION is 62.6%. Regarding `COC(=O)C(CNC(=O)Nc1nncs1)Cc1ccc(F)cc1` (centres undefined), the INHIBITION is reported as 37.6%.

Take `CC(=O)N1CCCC(C(=O)N2CCN(Cc3cc(C)on3)CC2)C1` (centres undefined): the INHIBITION is 71.2%. For `CC(=O)c1cc(CN2C[C@@H]3CC[C@H]2CN(Cc2c(C)noc2C)C3)cs1` the value was -33.5%.

Turning to `CCc1ncc(C(=O)N2CCCN(C3CCCC3)CC2)cn1`, the INHIBITION is listed as 43.6%. The same measure for `O=c1[nH]nc2c(N3CCCCCC3)nccn12`: 47.4%; for `CN(C(=O)C1CCOCC1)[C@@H]1CCC[C@@H](N2CCOCC2)[C@@H]1O`: 38.2%. As for `CC(C)C(N)CNS(=O)(=O)Cc1cccc2cccnc12` (centres undefined), the INHIBITION is reported as 24.2%. For `CCCC1CCN(C(=O)c2coc(COc3ccc(OC)cc3)n2)C1` (centres undefined) the value was 19.5%.
